Compound activity deposited in PubChem by National Center for Advancing Translational Sciences (NCATS).
Hits are enriched below; roughly 17% of the tested compounds scored in any of these assays.
TDP1 block: inhibitors of human tyrosyl-DNA phosphodiesterase TDP1. Potency, µM (titrated, usually from 130 µM), most hits filed as inhibitors. actives 0.28% (n = 350,000). recombinant TDP1, AlphaScreen DNA substrate cleavage. Q9NUW8. AID 485290; further: nearly all actives have a fitted effect of over 40% in size
Target sequence (Q9NUW8 whole entry, looked up): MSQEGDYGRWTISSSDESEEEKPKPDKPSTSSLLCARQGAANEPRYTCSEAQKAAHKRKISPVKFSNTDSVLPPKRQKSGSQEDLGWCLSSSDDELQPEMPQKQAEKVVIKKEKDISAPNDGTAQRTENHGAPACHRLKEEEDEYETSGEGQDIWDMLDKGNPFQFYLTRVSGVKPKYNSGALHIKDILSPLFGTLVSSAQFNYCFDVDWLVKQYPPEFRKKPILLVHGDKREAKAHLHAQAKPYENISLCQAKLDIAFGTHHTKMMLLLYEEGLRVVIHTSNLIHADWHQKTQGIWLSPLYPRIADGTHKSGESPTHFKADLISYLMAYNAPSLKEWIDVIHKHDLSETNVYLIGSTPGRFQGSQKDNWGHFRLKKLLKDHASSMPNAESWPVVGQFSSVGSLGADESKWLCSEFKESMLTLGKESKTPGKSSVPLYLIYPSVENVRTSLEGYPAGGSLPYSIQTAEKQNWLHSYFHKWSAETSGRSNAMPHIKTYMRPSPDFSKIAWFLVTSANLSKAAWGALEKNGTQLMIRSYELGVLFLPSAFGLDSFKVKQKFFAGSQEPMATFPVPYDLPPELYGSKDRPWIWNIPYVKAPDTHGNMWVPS
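Tdp1 1 nM final; 15 min RT w/ cpd; substrate 15 nM, 5 min; beads 10 ug/ml, 10 min; AlphaScreen read. Neg ctrl: no enzyme.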
DT40 TDP1 no CPT: qHTS for Inhibitors of human tyrosyl-DNA phosphodiesterase 1 (TDP1): qHTS in cells in absence of CPT | actives 15% (n = 420,000) | DT40 Tdp1-/- hTDP1 cells, no CPT, ATP luminescence, 48 h | Potency, µM (highest dose often 46.2 µM), actives largely listed as inhibitors | AID 686978, 2013; further: nearly all actives have a fitted effect of over 55% in size
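Chicken DT40 Tdp1-/- cells complemented with human TDP1, screened without camptothecin (DMSO vehicle only), 400 cells/well. Compounds pin-transferred, cells incubated at 37 °C for at least 48 hr. Growth read as ATP-dependent luminescence (CellTiter-Glo, 30 min at RT).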
ClpP mod: qHTS Assay for Activators of ClpP. ATP-dependent Clp protease proteolytic subunit (Bacillus subtilis (strain 168)), P80244. purified B. subtilis ClpP, FRET peptide cleavage, 20 min. Potency, µM (titrated, usually from 57.5 µM). actives 1.9% (n = 340,000). AID 651965, 2013; active means well fitted falling curve with a large enough effect; inconclusive means small, poorly fitted or top-dose-only effect; inactive means no such curve, though single readings can be large or run the other way; further: the source files actives as falling curves though it sought activators and does not explain the sign; nearly all actives have a fitted effect of over 65% in size
Target sequence (P80244 whole entry, looked up): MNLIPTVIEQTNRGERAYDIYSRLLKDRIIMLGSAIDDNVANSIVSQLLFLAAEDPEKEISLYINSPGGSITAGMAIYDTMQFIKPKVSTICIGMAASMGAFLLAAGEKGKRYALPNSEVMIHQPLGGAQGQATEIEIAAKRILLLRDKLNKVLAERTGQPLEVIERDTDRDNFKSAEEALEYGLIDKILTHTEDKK
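FRET quenching reversal measured ClpP activation: 10 microg/mL B. subtilis ClpP at pH 8 with the FRET-FV decapeptide, read at 430 nm after 320 nm excitation. The 20-min minus 0-min signal was scaled between DMSO/no-enzyme wells and ADEP (5.8 microM final).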
TDP1 cell CPT: DT40-hTDP1 cell growth loss with CPT; chicken DT40 Tdp1-/-;hTDP1 cells + 20 nM CPT, ATP luminescence, 48 h; Potency, µM (top dose mostly 46.2 µM), actives largely listed as inhibitors; AID 686979; actives 12% (n = 420,000); further: nearly all actives have a fitted effect of over 55% in size
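Chicken DT40 Tdp1-/- cells complemented with human TDP1, 400 cells/well, exposed to compounds plus 20 nM camptothecin for at least 48 h at 37 C; viability read as ATP content by CellTiter-Glo luminescence.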
Large screens that a line does not name were inactive. Unless noted, the call rests on the fitted dose curve; in most records, active means well fitted curve in the direction sought with a large enough effect; inconclusive means small, poorly fitted or top-dose-only effect, or another doubt; inactive means no such curve, though single readings can be large; an effect the other way counts as inactive or inconclusive.

Clc1ccc2oc(-c3ccccn3)nc2c1	DT40 TDP1 no CPT inconclusive, ClpP mod 16µM
O=C(c1ccc(Br)o1)N1CCN(c2ccc3nnc(-c4ccccc4)n3n2)CC1	DT40 TDP1 no CPT 15µM, TDP1 cell CPT 16µM
OCCCNc1ncnc2scc(-c3ccc(Cl)cc3)c12	DT40 TDP1 no CPT 21µM, TDP1 cell CPT inconclusive (no result: TDP1 block)
COc1ccc(/C=C2/N=C3CCCCCN3C2=O)cc1	none (no result: ClpP mod)
NC(=S)NN=C1c2cc(Cl)ccc2-c2c1cc(Cl)cc2[N+](=O)[O-]	DT40 TDP1 no CPT inconclusive, TDP1 cell CPT inconclusive (no result: TDP1 block)
Cc1ccccc1S(=O)(=O)Cc1ccc(C(=O)N2CCN(c3cccc(C)c3C)CC2)o1	DT40 TDP1 no CPT 4.11µM, TDP1 cell CPT 5.17µM
Cc1cccc2sc(N(CCCN3CCOCC3)C(=O)CS(=O)(=O)c3ccc(F)cc3)nc12	none (no result: ClpP mod)
C[n+]1cccc(O)c1SCc1ccccc1	DT40 TDP1 no CPT 4.6µM, TDP1 cell CPT 5.2µM
O=C(CSc1nnc(-c2cccnc2)o1)N1CCCCC1	none (no result: ClpP mod)
O=C(CCSCc1cccc(Cl)c1)NCc1ccccc1Cl	DT40 TDP1 no CPT 26µM, TDP1 cell CPT inconclusive
COc1ccc(S(=O)(=O)N2Cc3ccccc3CC2C(=O)Nc2cc(Cl)ccc2Cl)cc1 (stereo not drawn)	DT40 TDP1 no CPT inconclusive, TDP1 cell CPT inconclusive
CCOc1cc(OCC)cc(C(=O)NCc2ccco2)c1	ClpP mod 14µM (no result: TDP1 block)
COc1ccc(C2Nc3ccccc3C(=O)N2Cc2ccccc2)cc1 (stereo not drawn)	DT40 TDP1 no CPT inconclusive, TDP1 cell CPT inconclusive (no result: TDP1 block)
CCOC(=O)O[C@@H](C)OC(=O)[C@@H]1N2C(=O)[C@@H](NC(=O)[C@@H](N)c3ccccc3)[C@H]2SC1(C)C	none (no result: DT40 TDP1 no CPT, ClpP mod, TDP1 cell CPT)
COc1ccc(C2=CC(c3sccc3C)n3nnnc3N2)cc1 (stereo not drawn)	none
COC(=O)c1ccc(NC(=O)COc2ccc(N(C)S(=O)(=O)c3ccc(C)cc3)cc2)cc1	DT40 TDP1 no CPT inconclusive, TDP1 cell CPT 16.4µM
Cc1ccccc1-c1nnc(CN2CCC(C)CC2)o1	none (no result: TDP1 block, ClpP mod)
Cn1cnnc1Sc1cc(N2CCN(S(=O)(=O)c3ccccc3)CC2)ccc1[N+](=O)[O-]	DT40 TDP1 no CPT inconclusive, TDP1 cell CPT inconclusive
CCc1ccc(N/C(N)=N/c2nc(CSc3ccccn3)cc(=O)[nH]2)cc1	DT40 TDP1 no CPT 16µM, TDP1 cell CPT 15µM (no result: ClpP mod)
CCOC(=O)c1ccc(NC(=O)CN(c2ccc(C)cc2)S(=O)(=O)c2c(C)nn(C)c2C)cc1	DT40 TDP1 no CPT inconclusive, TDP1 cell CPT 23.1µM
CC(C)OC(=O)Nc1ccc2nc(-c3cscn3)[nH]c2c1	DT40 TDP1 no CPT 1.2µM, TDP1 cell CPT 0.84µM (no result: TDP1 block, ClpP mod)
O=C(Cn1c2[n+](c3ccc(C(F)(F)F)cc31)CCCCC2)Nc1ccc(Br)cc1	none (no result: ClpP mod)
CN(C)CCCNC(=O)/C(=C\C=C\c1ccccc1)NC(=O)c1ccc([N+](=O)[O-])cc1	DT40 TDP1 no CPT inconclusive (no result: TDP1 block, ClpP mod)
CC(C)=NOCC(=O)Nn1c(COc2c(C)cccc2C)nc2ccccc2c1=O	none (no result: ClpP mod)
O=C(O)c1ccc(-n2ncc3c2/C(=C/c2cccc([N+](=O)[O-])c2)CC3)cc1	DT40 TDP1 no CPT inconclusive, TDP1 cell CPT 16.4µM (no result: TDP1 block)
c1cncc(-c2nc3ccccc3o2)c1	none
Cc1cccc(SC2CCN(C(=O)C3CCC(=O)N(C4CC4)C3)CC2)c1 (stereo not drawn)	DT40 TDP1 no CPT inconclusive
COc1cccc(NC(=O)CN2C(=O)c3cccnc3Oc3ccc(Cl)cc32)c1	DT40 TDP1 no CPT inconclusive, TDP1 cell CPT inconclusive
CC1CCCCN1CCNC(=O)C1CCCN(c2ncnc3c2nc2n3CCCCC2)C1 (stereo not drawn)	none (no result: ClpP mod)
CCSC1=C(C#N)C2(CCCC2)C(C#N)=C(N)N1	DT40 TDP1 no CPT 16.4µM, TDP1 cell CPT 7.31µM
CC1=C(C(=O)Nc2ccccc2)C(c2ccc(F)cc2)n2nc(SCc3cc(C)ccc3C)nc2N1 (stereo not drawn)	none
O=C(CCNS(=O)(=O)c1ccc2c(c1)CCN2C(=O)C1CC1)N1CCN(c2ccccc2F)CC1	DT40 TDP1 no CPT 12µM, TDP1 cell CPT 13µM
CN(CCC1CCOCC1)C(=O)c1cc(COc2c(F)cccc2F)on1	TDP1 cell CPT inconclusive
CC(OC(=O)COc1ccccc1[N+](=O)[O-])C(=O)Nc1ccc(N2CCOCC2)cc1 (stereo not drawn)	none
COc1ccccc1NC(=O)C(=O)c1cn(CC(=O)N2CCOCC2)c2ccccc12	DT40 TDP1 no CPT 21µM, TDP1 cell CPT inconclusive
COc1ccc(S(=O)(=O)NNC(=O)c2cc3c4ccccc4n(C)c3s2)cc1	DT40 TDP1 no CPT 4.1µM, ClpP mod 35µM, TDP1 cell CPT 2.9µM
O=C(c1cc2cc(F)ccc2[nH]1)N1CCN(C(=O)c2ccco2)CC1	DT40 TDP1 no CPT 21µM, TDP1 cell CPT inconclusive
Cc1nnc2ccc(N3CCN(C(=O)c4ccccc4)CC3)nn12	none
COc1cccc(Cn2c(=O)cnc3cnc(Oc4ccccc4)nc32)c1	none (no result: TDP1 block, ClpP mod)
Cc1cc[n+](CC2OCc3ccccc3CO2)cc1	DT40 TDP1 no CPT 18µM, TDP1 cell CPT inconclusive
Cc1ccc2c(c1)COc1c3ccc(C(=O)N[C@@H](CO)C(C)C)cc3nn1-2	DT40 TDP1 no CPT 18µM, TDP1 cell CPT 23µM
Cc1csc2ncc(C(=O)NCc3ccco3)c(=O)n12	TDP1 block 45µM, ClpP mod 20µM
Cc1cc(C)c(NC(=O)CNC(=O)CN(C)Cc2ccc(Br)s2)c(C)c1	DT40 TDP1 no CPT inconclusive, TDP1 cell CPT inconclusive
COc1ccc(OCc2ccc(-c3nc(C#N)c(N4CCC(C)CC4)o3)o2)cc1	DT40 TDP1 no CPT 23µM, ClpP mod 25µM, TDP1 cell CPT inconclusive
COc1cc(Cl)c(C)cc1NC(=O)c1cc2c(s1)-c1c(C)cccc1OC2	DT40 TDP1 no CPT inconclusive
CCCCNC(=O)C1(C)CCCCN1C(=O)c1c(F)ccc(C)c1F (stereo not drawn)	none (no result: TDP1 block)
CC(C)(C)S(=O)N1Cc2cc(C(=O)O)nc(-c3cccc(-c4cc5ccccc5o4)c3)c2[C@H]1CCO (stereo partly drawn)	none (no result: TDP1 block)
CCOc1ccc(N(C(=O)c2ccccc2F)S(=O)(=O)c2ccc3c(c2)n(C)c(=O)n3C)cc1	none
COc1ccc(C(=O)OCC2CC(c3ccccc3)=NO2)cc1OC (stereo not drawn)	DT40 TDP1 no CPT inconclusive, TDP1 cell CPT 23µM
CC(C)CCn1c(Oc2ccccc2F)nc2c1c(=O)n(C)c(=O)n2C	DT40 TDP1 no CPT inconclusive, TDP1 cell CPT 18µM
O=C(Nc1ccncc1)c1cc(-c2ccccc2)nc2ccccc12	DT40 TDP1 no CPT 20.6µM, TDP1 cell CPT inconclusive (no result: TDP1 block)
COc1ccc(C(=O)c2c(N)c(C(=O)Nc3cccc(OC)c3)c3ccccn23)cc1	TDP1 cell CPT inconclusive
